# Shown are actives, neighbours in structure and some others; about 0.97% of the full set was active somewhere.
# TLR4-MyD88 BLA: inhibitors of human TLR4-MyD88 binding; hit rate 0.18% among 200,000; inhibition, % at 8.4 µM; HeLa CL3-4 TLR4/MyD88 BLA complementation, FRET ratio; in the data active means inhibition above about 25%;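 further: 0% = vehicle and 100% = reference inhibitor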
# NTR1 ag: agonists of human neurotensin receptor NTR1 | P30989 | NTR1-U2OS beta-arrestin-GFP spot imaging, agonist mode | activation, % at 20 µM | hit rate 0.17% among 330,000;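 active means activation at or above 40% of the spot to cytoplasm intensity ratio, with at least 20 cells analyzed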;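 further: 0% = DMSO without peptide and 100% = 100 nM NTR1 peptide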
# Target sequence (P30989 whole entry, looked up): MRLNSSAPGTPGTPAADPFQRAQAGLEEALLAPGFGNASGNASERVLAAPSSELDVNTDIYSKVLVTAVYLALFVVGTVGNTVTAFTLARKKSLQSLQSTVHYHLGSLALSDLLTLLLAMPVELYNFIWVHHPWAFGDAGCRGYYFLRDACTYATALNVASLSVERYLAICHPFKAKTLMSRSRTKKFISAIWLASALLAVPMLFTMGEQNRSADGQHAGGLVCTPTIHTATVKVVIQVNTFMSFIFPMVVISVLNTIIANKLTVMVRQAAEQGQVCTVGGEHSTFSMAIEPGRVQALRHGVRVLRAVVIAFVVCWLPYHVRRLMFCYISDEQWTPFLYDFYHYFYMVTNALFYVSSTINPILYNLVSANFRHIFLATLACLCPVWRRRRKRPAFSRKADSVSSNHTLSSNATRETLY
# TLR9-MyD88 block: TLR9-MyD88 interaction inhibition | Q9NR96+Q99836 | CHO BLA complementation TLR9-MyD88, CCF4 FRET ratio | inhibition, % at 4.98 µM | hit rate 0.21% among 340,000;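 active means inhibition above the mean over all tested compounds plus 3 SD, cut at about 21% in these data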;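 further: 0% = DMSO only wells and 100% = clavulanate BLA inhibitor control wells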
# NOD2-RIPK2 inh: inhibitors of human NOD2-RIPK2 interaction | CHO BLA complementation NOD2-RIPK2, CCF4 ratio | inhibition, % at 4.98 µM | O43353 | hit rate 0.38% among 360,000; in the data active means inhibition above about 21%;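 further: 0% = vehicle only and 100% = reference blocker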
# A1 inh: inhibitors of the anti-apoptotic protein A1, read as caspase activation | hit rate 0.066% among 330,000 | MEF A1-2A-BIM cells, Caspase-Glo 3/7 luminescence, 3 h; percent of clofoctol response, vehicle zero | caspase activation, % (concentration not given with the values);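 active means over half of replicate activation scores above 10%, or exactly half above 10 with the replicate mean above 10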
# B2AR ag: human beta-2 adrenergic receptor agonism by FAP; P07550; Am2.2-beta2AR cells, FAP receptor internalization, flow cytometry; hit rate 0.43% among 340,000; AID 504454; response, % (concentration not given with the values);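 active means response above a set limit, near 3 SD of response in nonfluorescent compounds, cut at about 42% in these data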
# NOD2-RIPK2 conf: NOD2-RIPK2 interaction inhibition confirmed; shares compounds with NOD2-RIPK2 inh; CHO cells, NOD2-RIPK2 BLA complementation, CCF4 FRET; inhibition, % at 4.98 µM; hit rate 70% among 1,200; AID 624370;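 active means mean inhibition across replicates above a set limit taken from the earlier primary screen, cut at about 21% in these data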;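 further: 0% = DMSO-only wells and the high end = clavulanate BLA-blocked wells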
# BLA counter: NOD2-RIPK2 counterscreen BLA reporter activity. shares compounds with NOD2-RIPK2 inh. CHO BLA reporter, CCF4 FRET ratio. inhibition, % at 4.98 µM. hit rate 57% among 1,200. AID 624371;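 active means mean inhibition above the low-control mean inhibition plus three low-control SD, cut at about 11% in these data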;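 further: 0% = DMSO only wells and 100% = clavulanate high control wells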
# * = called active by the depositor; nt = no result given.
SMILES,TLR4-MyD88 BLA,NTR1 ag,TLR9-MyD88 block,NOD2-RIPK2 inh,A1 inh,B2AR ag,NOD2-RIPK2 conf,BLA counter
CN(C)S(=O)(=O)N1CCN(S(=O)(=O)c2ccc3ccccc3c2)CC1,11.0,1.9,-6.0,-7.7,-0.3,-8.0,nt,nt
O=C(NCc1ccccc1)C(c1ccc(-c2ccccc2)cc1)n1c(=O)c(-c2cc3ccccc3[nH]2)nc2ccccc21 (stereo not given),nt,nt,nt,23.1*,nt,nt,42.4*,66.5*
CCCN1C(=O)S/C(=C\c2ccc(N3CCOCC3)o2)C1=O,19.0,-1.8,19.3,24.9*,0.8,-17.0,12.7,7.0
Cc1ncsc1C(=O)N1N=C2/C(=C/c3ccccc3)CCCC2C1c1ccccc1 (stereo not given),-10.0,12.2,-5.0,3.0,0.0,6.9,nt,nt
Cc1ccc(S(=O)(=O)n2ccc(OC(=O)c3cccs3)n2)cc1,-1.9,5.8,0.5,-2.8,2.5,4.4,nt,nt
O=C(NCCN1CCOCC1)c1cc2sccc2n1Cc1ccc(F)cc1,-10.0,2.8,4.5,7.8,0.1,12.9,nt,nt
Cc1cnc(C)c(N(C)NC(=S)Nc2ccccc2)n1,-5.8,-0.9,-2.5,3.2,0.9,3.0,nt,nt
O=S(=O)(c1ccccc1Br)N1CCN(c2ncccn2)CC1,nt,2.2,-5.9,9.2,-0.4,-4.3,nt,nt
Cc1ccc(-c2noc(N=O)c2NO)cc1,nt,0.0,nt,22.1*,0.4,14.0,24.4*,20.9*
N#CC1=C2Nc3ccccc3N2C(=O)NC1(c1ccccc1)C(F)(F)F (stereo not given),11.5,0.0,9.1,-9.2,1.3,-4.2,nt,nt
CC(=O)OC1CCC2(C)C(CCC3C4CC=C(C(C)=O)C4(C)OC(=O)CC32)C1 (stereo not given),nt,nt,-1.6,39.2*,nt,nt,38.6*,-2.6
Nc1ccccc1C#Cc1ccc([N+](=O)[O-])cc1,nt,1.7,18.2,26.0*,-2.4,10.0,3.9,19.0*
Cc1occc1-c1nnc(SCC(=O)Nc2ccccc2N2CCCCC2)n1C,-6.6,0.0,1.4,1.4,-0.6,5.7,nt,nt
O=C(/C=C/N1CCOCC1)c1coc2ccccc12,1.7,0.1,-5.1,29.2*,-5.0,-0.1,-1.8,-7.6
COc1ccc(C)c2sc(N(CCCN(C)C)C(=O)c3ccc(S(=O)(=O)N4CCc5ccccc5C4)cc3)nc12,nt,nt,10.9,24.3*,0.8,51.5*,44.3*,15.6*
O=C(CCn1c(=O)oc2ccccc21)NCCN1CCOCC1,nt,0.1,0.3,-12.5,-0.4,-2.7,nt,nt
CCOc1cc(/C=C2\COc3ccccc3C2=O)cc(Br)c1OCC(=O)N(C)C,nt,36.5,4.2,25.9*,1.8,55.0*,27.5*,-4.4
CCCCNc1c(-c2ccc(OC)c(Sc3ccc(OC)cc3)c2)nc2cnccn12,nt,16.6,18.8,28.0*,-0.8,14.5,32.8*,37.3*
CC(=O)Nc1ccc2sn(-c3ccccc3)c(=O)c2c1,nt,nt,5.2,30.2*,nt,nt,22.3*,-3.5
COc1ccc(CN2C[C@@H](CO)O[C@@H](n3cnc4c(NCc5ccncc5)ncnc43)C2)cc1,nt,nt,nt,-3.0,nt,nt,nt,nt
CCc1ncc(CN2CCCC(C(=O)Nc3cccc(-c4ccc(F)cc4)c3)C2)cn1 (stereo not given),nt,0.9,-2.2,-3.0,0.9,-16.9,nt,nt
COc1ccc(C(=O)NCc2c(CC(C)C)oc(C)c2C(=O)O)cc1,3.7,-0.7,-8.1,1.8,0.0,-4.2,nt,nt
COc1cc(/C=C(\C#N)c2nc3ccc(C)cc3[nH]2)c([N+](=O)[O-])cc1OC,-2.4,8.5,4.7,7.3,0.0,14.8,nt,nt
O=C(NC1CCCCC1)C(c1ccc(C(F)(F)F)cc1)n1c(=O)c(-c2cc3ccccc3[nH]2)nc2ccccc21 (stereo not given),nt,nt,nt,41.1*,nt,nt,35.6*,66.1*
N#Cc1ccc2sn(-c3ccccc3)c(=O)c2c1,nt,nt,10.5,24.8*,nt,nt,50.0*,11.7*

# Compound activity from PubChem BioAssay.
